Reference: PubChem BioAssay AID602248 (The Scripps Research Institute Molecular Screening Center, 2012)
Screen size: about 360,000 compounds; about 1,700 (0.47%) were called active. Cut-off read from the data, not from the text of the source: active = activation above about 15%; inactive = the rest. Only a selection was taken, and actives are over-represented in it overall.

Assay: counter-screen for M1 agonists: effect in parental CHO-K1 cells (AID 602248);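 note: untransfected CHO-K1 host cells lacking M1 receptor as counterscreen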
Details: Fluo-8 calcium fluorescence, at 3 µM, hits give high values, scaled to maximal ATP response, vehicle zero
For `COc1cc(/C=C/C(=O)O)cc(S(=O)(=O)Nc2ccccc2C(=O)NCCc2ccccc2)c1OC`, the activation was -0.11% (inactive). With `CC(NC(=S)Nc1ccc(OC(F)F)cc1)c1ccc(F)cc1` (stereo unspecified) the activation was 18.2% (active). For `C=CCN1C2CCCC1CC(NC(=S)Nc1cccc(OC)c1)C2` (stereo unspecified), the activation was 1.29% (inactive). For `O=C(O)C(NS(=O)(=O)c1cccc2nsnc12)c1ccccc1` (stereo unspecified), the activation was 0.41% (inactive). With `Cc1nn(C)cc1N1C(=O)c2cccc3c(N)ccc(c23)C1=O` the activation was 40.2% (active). For `Cc1cc2nc3c(=O)n(Cc4ccccc4)c(=O)[nH]c3nc2cc1N`, the activation was 47.3% (active). For `COc1ccc2c(CN3CCN(S(=O)(=O)c4cccs4)CC3)cc(=O)oc2c1`, the activation was 16.1% (active). For `CC(=O)c1ccccc1NC(=O)COC(=O)C1COc2ccccc2O1` (stereo unspecified), the activation was 0.64% (inactive). With `CC(C(=O)N1CCc2ccccc21)N(C)CC(=O)Nc1ccc(F)cc1` (stereo unspecified) the activation was 1.77% (inactive). With `O=C(CCN1C(=O)COc2ccccc21)NCCCN1CCN(c2ccc(F)cc2)CC1` the activation was 0.21% (inactive). In the case of `O=C(c1ccc(=O)[nH]c1)N(Cc1ccco1)C1(C(=O)NC2CCCCC2)CCCCC1`, the activation is reported as 0.04% (inactive). For `COCCN1C(=O)C(=O)/C(=C(/O)c2ccc(S(=O)(=O)N3CCOCC3)cc2)C1c1ccc(OC)c(OC)c1` (stereo unspecified), the activation was 1.09% (inactive). For `Cc1cc(C(=O)NNC(=S)Nc2ccccc2C)cs1`, the activation was 7.73% (inactive). With `N=c1n(Cc2ccc(Cl)cc2)c2ccccc2n1CC(O)c1ccco1` (stereo unspecified) the activation was 1.71% (inactive). For `Cc1cc(C)c(/C=C2\C(=O)Nc3ccccc32)[nH]1`, the activation was 24.4% (active). For `Cc1cc(OCC(=O)Nc2c(C)n(C)n(-c3ccccc3)c2=O)ccc1[N+](=O)[O-]`, the activation was 0.08% (inactive). In the case of `CCNC(=O)N1CCN(S(=O)(=O)c2ccc3c(c2)OCCCO3)CC1`, the activation is reported as 1.28% (inactive). For `N#C/C(=C\c1ccc(N2CCOCC2)o1)C(=O)N1CCOCC1`, the activation was 4.52% (inactive). With `O=C(NCc1ccc2c(c1)OCO2)C(=O)NCC1OCCN1S(=O)(=O)c1ccc(F)cc1` (stereo unspecified) the activation was 1.05% (inactive). In the case of `CN(C(=O)COC(=O)c1ccc(Br)o1)c1c(N)n(Cc2ccccc2)c(=O)[nH]c1=O`, the activation is reported as 2.4% (inactive). In the case of `Cc1ccc(C)c(S(=O)(=O)N2CCN(CC(=O)Nc3ccc([N+](=O)[O-])cc3)CC2)c1`, the activation is reported as 6.2% (inactive). In the case of `CC12CN3CC(C)(CN(C1)C3c1ccc(Cl)cc1Cl)C2=O` (stereo unspecified), the activation is reported as -0.45% (inactive). With `CN(C)c1ccc(C(CNC(=O)c2ccc(F)cc2)c2c[nH]c3ccccc23)cc1` (stereo unspecified) the activation was 0.33% (inactive). In the case of `CCc1ccccc1NC(=O)CN(C)S(=O)(=O)c1ccc2c(c1)c(=O)n(C)c(=O)n2C`, the activation is reported as 1.14% (inactive). With `CC(C)(c1ccccc1)c1ccc(OCCN)cc1` the activation was 16.5% (active). In the case of `CC(C)(C)C1CCC(=O)N2CCC[C@]2(c2ccccc2)C1` (stereo partly specified), the activation is reported as -0.26% (inactive). For `C1CC1Cc1noc(CN2CCN(CC3CC3)CC2)n1`, the activation was 1.05% (inactive). In the case of `CN(C(=O)CN1C(=O)NC(C)(CCc2ccccc2)C1=O)c1ccccc1` (stereo unspecified), the activation is reported as 1.76% (inactive). With `N#C/C(=C/c1ccc(N2CCCCC2)o1)C(=O)NCCc1c[nH]c2ccccc12` the activation was 24.1% (active). With `CC(C)C(=O)Nc1ccc2c3c(cccc13)CC2` the activation was -0.06% (inactive). For `Cc1c(Cl)cccc1NC(=S)N(Cc1ccccc1)Cc1cccnc1`, the activation was 0.16% (inactive). For `CCn1c(CNC(=O)c2cc(OC)c(OC)c(OC)c2)cc2cc(C)ccc21`, the activation was 20.6% (active). For `CCCCCCCCCCCCN1C(=O)CSC1c1cccnc1` (stereo unspecified), the activation was 1.63% (inactive). In the case of `Nc1c(C(=O)c2cccs2)sc2nsc(SCCN3CCCCC3)c12`, the activation is reported as 69.8% (active). In the case of `CCCn1c(=O)c2ccccc2n2c(SCC(=O)/C(C#N)=C(\C)N)nnc12`, the activation is reported as -0.17% (inactive). In the case of `O=C(/C=C/c1ccc(F)cc1)NC(=S)NNC(=O)c1cccnc1`, the activation is reported as 1.3% (inactive). With `O=C1Nc2ccccc2NC(c2ccc3c(c2)OCO3)=C1N(Cc1ccc(F)cc1)C(=O)c1ccco1` the activation was 1.41% (inactive). With `CC(=O)NC(=S)NNC(=O)c1ccc(Br)cc1` the activation was -0.94% (inactive). With `COc1ccc(CCNS(=O)(=O)c2ccc(Cl)s2)cc1OC` the activation was 0.5% (inactive). In the case of `Cc1ccc2c(CN3CCN(S(=O)(=O)c4ccccc4C(F)(F)F)CC3)cc(=O)oc2c1`, the activation is reported as 6.94% (inactive). In the case of `CC(=O)Nc1cccc(C(=O)OCC(=O)c2ccc3c(c2)OCO3)c1`, the activation is reported as 3.56% (inactive). In the case of `Cc1ccc(NC(=O)COC(=O)CN2CCCCCC2=O)c(C)c1`, the activation is reported as -0.27% (inactive). For `CC(=O)Oc1ccc(Cn2c(C)c(C(=O)NCc3ccc(C#N)cc3)sc2=O)cc1`, the activation was 31.7% (active). With `NS(=O)(=O)c1ccc(NC(=O)COC(=O)CCc2c[nH]c3ccccc23)cc1` the activation was 2.12% (inactive). With `COc1ccc(-n2ncc3c2CC(C)(C)CC3NC(=O)CCc2c(C)nn(C)c2C)cc1` (stereo unspecified) the activation was 2.09% (inactive). For `CCCOc1cc(C)c(S(=O)(=O)n2nnc3ccccc32)cc1C`, the activation was 0.16% (inactive). In the case of `Cc1nn(CC2CC2)c(=O)n1N(C)c1ncc(C(F)(F)F)cc1Cl`, the activation is reported as 1.05% (inactive). For `CCOC(=O)C1CCN(Cc2ccc(-c3ccccc3)cc2)CC1`, the activation was 2.64% (inactive). In the case of `COc1ccc(CCNC(=O)C(=O)NCC2CCNCC2)cc1OC`, the activation is reported as 1.91% (inactive). With `O=C(/C=C/c1c(Cl)cccc1Cl)NCc1ccccc1` the activation was 0.05% (inactive). In the case of `COc1ccc(OC)c(S(=O)(=O)Nc2ccccc2F)c1`, the activation is reported as 0.21% (inactive). With `COc1ccc(NC(=O)CSc2nncc(=O)n2N)cc1OC` the activation was 1.17% (inactive). In the case of `Cc1nc2cc(C(F)(F)F)ccc2n1CCNc1nc(-c2cc(Cl)c(N)c(Cl)c2)cs1`, the activation is reported as -0.4% (inactive). In the case of `Nc1nc(CSc2nnnn2-c2ccccc2)nc(Nc2ccccc2)n1`, the activation is reported as 1.93% (inactive). With `O=C(Nc1ccc2ccccc2c1)Nc1ccc2snnc2c1` the activation was 14% (inactive). With `Cc1c(Cl)c([N+](=O)[O-])nn1Cc1ccc(C(=O)N/N=C\c2cc(Cl)ccc2O)o1` the activation was 19.9% (active). With `O=C(NCc1cccs1)C(=O)NCC1OCCCN1S(=O)(=O)c1ccc(F)cc1` (stereo unspecified) the activation was -0.04% (inactive). For `CCOC(=O)N(Cc1ccccc1)C1CC1`, the activation was 0.45% (inactive). With `CCN1/C(=C\c2ccc3ccccc3[n+]2CC)Sc2cc(C)ccc21` the activation was 22.8% (active). In the case of `O=C(Cn1ccc([N+](=O)[O-])n1)NCc1cccs1`, the activation is reported as 0.12% (inactive). In the case of `O=C(NNC(=S)NC(=O)c1cn(-c2ccccc2)nc1-c1ccccc1)c1ccncc1`, the activation is reported as 29.6% (active).
